In publication PMC11006913:

Tests used:
Test in all cases: PBM; 200 nM protein, PBS
Conditions in all cases: dsDNA, one strand shown
HOXB9 [1] = target: HOXB9 (Homo sapiens, UniProt P17482 171-250, T197M)
HOXC9 [2] = target: HOXC9 (Homo sapiens, UniProt P31274 178-260, K195R)
HOXC10 [3] = target: HOXC10 (Homo sapiens, UniProt Q9NYD6 254-340)
HOXB9 [4] = target: HOXB9 (Homo sapiens, UniProt P17482 171-250)
HOXC9 [5] = target: HOXC9 (Homo sapiens, UniProt P31274 178-260)
HOXC9 [6] = target: HOXC9 (Homo sapiens, UniProt P31274 178-260, R193K)
Chain of HOXC9 (Homo sapiens, UniProt P31274 178-260, R193K) (P31274 178-260 R193K): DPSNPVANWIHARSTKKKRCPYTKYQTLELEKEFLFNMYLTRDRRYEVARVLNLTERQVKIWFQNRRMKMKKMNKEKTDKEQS

HOXC10 [7] = target: HOXC10 (Homo sapiens, UniProt Q9NYD6 254-340, K271E)
Chain of HOXC10 (Homo sapiens, UniProt Q9NYD6 254-340, K271E) (Q9NYD6 254-340 K271E): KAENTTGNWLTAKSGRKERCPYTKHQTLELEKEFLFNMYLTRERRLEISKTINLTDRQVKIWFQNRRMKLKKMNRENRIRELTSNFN

HOXB9 [8] = target: HOXB9 (Homo sapiens, UniProt P17482 171-250, R186Q)
Chain of HOXB9 (Homo sapiens, UniProt P17482 171-250, R186Q) (P17482 171-250 R186Q): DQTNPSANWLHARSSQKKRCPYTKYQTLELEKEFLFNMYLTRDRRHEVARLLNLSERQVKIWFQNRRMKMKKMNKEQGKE

HOXC9 [9] = target: HOXC9 (Homo sapiens, UniProt P31274 178-260, R222W)
Chain of HOXC9 (Homo sapiens, UniProt P31274 178-260, R222W) (P31274 178-260 R222W): as the sequence (P31274 178-260 R193K) above, with K16R, R45W counted along it

HOXD13 [10] = target: HOXD13 (Homo sapiens, UniProt P35453 263-343, T313R)
Chain of HOXD13 (Homo sapiens, UniProt P35453 263-343, T313R) (P35453 263-343 T313R): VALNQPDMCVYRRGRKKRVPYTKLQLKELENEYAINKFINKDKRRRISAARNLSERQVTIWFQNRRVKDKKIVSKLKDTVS

HOXD13 [11] = target: HOXD13 (Homo sapiens, UniProt P35453 263-343)
Chain of HOXD13 (Homo sapiens, UniProt P35453 263-343) (P35453 263-343): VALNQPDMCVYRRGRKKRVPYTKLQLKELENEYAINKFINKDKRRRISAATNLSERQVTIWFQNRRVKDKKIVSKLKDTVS

HOXD13 [12] = target: HOXD13 (Homo sapiens, UniProt P35453 263-343, T313A)
Chain of HOXD13 (Homo sapiens, UniProt P35453 263-343, T313A) (P35453 263-343 T313A): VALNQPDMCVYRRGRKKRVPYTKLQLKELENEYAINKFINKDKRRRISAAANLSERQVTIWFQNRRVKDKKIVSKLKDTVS

HOXA2 [13] = target: HOXA2 (Homo sapiens, UniProt O43364 129-215, R185T)
Chain of HOXA2 (Homo sapiens, UniProt O43364 129-215, R185T) (O43364 129-215 R185T): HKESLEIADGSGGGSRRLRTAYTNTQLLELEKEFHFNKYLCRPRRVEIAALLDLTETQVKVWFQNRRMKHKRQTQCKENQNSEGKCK

HOXA2 [14] = target: HOXA2 (Homo sapiens, UniProt O43364 129-215, R185K)
Chain of HOXA2 (Homo sapiens, UniProt O43364 129-215, R185K) (O43364 129-215 R185K): as the sequence (O43364 129-215 R185T) above, with T57K counted along it

HOXA2 [15] = target: HOXA2 (Homo sapiens, UniProt O43364 129-215, Y150S)
Chain of HOXA2 (Homo sapiens, UniProt O43364 129-215, Y150S) (O43364 129-215 Y150S): as the sequence (O43364 129-215 R185T) above, with Y22S, T57R counted along it

HOXA2 [16] = target: HOXA2 (Homo sapiens, UniProt O43364 129-215)
Chain of HOXA2 (Homo sapiens, UniProt O43364 129-215) (O43364 129-215): as the sequence (O43364 129-215 R185T) above, with T57R counted along it

Chain of HOXC10 (Homo sapiens, UniProt Q9NYD6 254-340) (Q9NYD6 254-340): as the sequence (Q9NYD6 254-340 K271E) above, with E18K counted along it
Chain of HOXC9 (Homo sapiens, UniProt P31274 178-260) (P31274 178-260): as the sequence (P31274 178-260 R193K) above, with K16R counted along it
Chain of HOXC9 (Homo sapiens, UniProt P31274 178-260, K195R) (P31274 178-260 K195R): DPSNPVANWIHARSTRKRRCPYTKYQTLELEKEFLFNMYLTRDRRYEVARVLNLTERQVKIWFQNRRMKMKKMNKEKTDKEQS
Chain of HOXB9 (Homo sapiens, UniProt P17482 171-250) (P17482 171-250): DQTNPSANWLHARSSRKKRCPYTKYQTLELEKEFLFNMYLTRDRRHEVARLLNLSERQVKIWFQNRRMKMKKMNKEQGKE
Chain of HOXB9 (Homo sapiens, UniProt P17482 171-250, T197M) (P17482 171-250 T197M): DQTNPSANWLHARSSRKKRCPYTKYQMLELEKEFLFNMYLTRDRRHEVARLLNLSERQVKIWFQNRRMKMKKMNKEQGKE

| Sequence | binding signal (HOXB9 [1]) | binding signal (HOXC9 [2]) | binding signal (HOXC10 [3]) | binding signal (HOXB9 [4]) | binding signal (HOXC9 [5]) | binding signal (HOXC9 [6]) | binding signal (HOXC10 [7]) | binding signal (HOXB9 [8]) | binding signal (HOXC9 [9]) | binding signal (HOXD13 [10]) | binding signal (HOXD13 [11]) | binding signal (HOXD13 [12]) | binding signal (HOXA2 [13]) | binding signal (HOXA2 [14]) | binding signal (HOXA2 [15]) | binding signal (HOXA2 [16]) |
| --- | --- | --- | --- | --- | --- | --- | --- | --- | --- | --- | --- | --- | --- | --- | --- | --- |
| GTCGTTAA | 10 upbm affinity estimate (log intensity, higher = more binding, comparable within an allelic series) | 12.6 upbm affinity estimate (log intensity, higher = more binding, comparable within an allelic series) | 12.5 upbm affinity estimate (log intensity, higher = more binding, comparable within an allelic series) | 11.8 upbm affinity estimate (log intensity, higher = more binding, comparable within an allelic series) | 12.8 upbm affinity estimate (log intensity, higher = more binding, comparable within an allelic series) | 12.6 upbm affinity estimate (log intensity, higher = more binding, comparable within an allelic series) | 12.4 upbm affinity estimate (log intensity, higher = more binding, comparable within an allelic series) | 11.3 upbm affinity estimate (log intensity, higher = more binding, comparable within an allelic series) | 10.6 upbm affinity estimate (log intensity, higher = more binding, comparable within an allelic series) |  |  |  |  |  |  |  |
| CTCATAAA | 9.59 upbm affinity estimate (log intensity, higher = more binding, comparable within an allelic series) | 12.6 upbm affinity estimate (log intensity, higher = more binding, comparable within an allelic series) | 12.4 upbm affinity estimate (log intensity, higher = more binding, comparable within an allelic series) | 11.9 upbm affinity estimate (log intensity, higher = more binding, comparable within an allelic series) | 12.8 upbm affinity estimate (log intensity, higher = more binding, comparable within an allelic series) | 12.6 upbm affinity estimate (log intensity, higher = more binding, comparable within an allelic series) | 11.8 upbm affinity estimate (log intensity, higher = more binding, comparable within an allelic series) | 11.5 upbm affinity estimate (log intensity, higher = more binding, comparable within an allelic series) | 11.1 upbm affinity estimate (log intensity, higher = more binding, comparable within an allelic series) | 11.2 upbm affinity estimate (log intensity, higher = more binding, comparable within an allelic series) | 12.5 upbm affinity estimate (log intensity, higher = more binding, comparable within an allelic series) | 12.2 upbm affinity estimate (log intensity, higher = more binding, comparable within an allelic series) |  |  |  |  |
| ATAATAAA | 9.88 upbm affinity estimate (log intensity, higher = more binding, comparable within an allelic series) | 12.7 upbm affinity estimate (log intensity, higher = more binding, comparable within an allelic series) | 12.5 upbm affinity estimate (log intensity, higher = more binding, comparable within an allelic series) | 11.9 upbm affinity estimate (log intensity, higher = more binding, comparable within an allelic series) | 12.7 upbm affinity estimate (log intensity, higher = more binding, comparable within an allelic series) | 12.7 upbm affinity estimate (log intensity, higher = more binding, comparable within an allelic series) | 11.9 upbm affinity estimate (log intensity, higher = more binding, comparable within an allelic series) | 11.5 upbm affinity estimate (log intensity, higher = more binding, comparable within an allelic series) | 11.2 upbm affinity estimate (log intensity, higher = more binding, comparable within an allelic series) | 10.8 upbm affinity estimate (log intensity, higher = more binding, comparable within an allelic series) | 11.8 upbm affinity estimate (log intensity, higher = more binding, comparable within an allelic series) | 11.6 upbm affinity estimate (log intensity, higher = more binding, comparable within an allelic series) |  |  |  |  |
| ATCATAAA | 9.69 upbm affinity estimate (log intensity, higher = more binding, comparable within an allelic series) | 12.7 upbm affinity estimate (log intensity, higher = more binding, comparable within an allelic series) | 12.5 upbm affinity estimate (log intensity, higher = more binding, comparable within an allelic series) | 11.9 upbm affinity estimate (log intensity, higher = more binding, comparable within an allelic series) | 12.8 upbm affinity estimate (log intensity, higher = more binding, comparable within an allelic series) | 12.7 upbm affinity estimate (log intensity, higher = more binding, comparable within an allelic series) | 11.8 upbm affinity estimate (log intensity, higher = more binding, comparable within an allelic series) | 11.7 upbm affinity estimate (log intensity, higher = more binding, comparable within an allelic series) | 10.9 upbm affinity estimate (log intensity, higher = more binding, comparable within an allelic series) | 10.8 upbm affinity estimate (log intensity, higher = more binding, comparable within an allelic series) | 11.8 upbm affinity estimate (log intensity, higher = more binding, comparable within an allelic series) | 11.8 upbm affinity estimate (log intensity, higher = more binding, comparable within an allelic series) |  |  |  |  |
| CGCCACCG | 8.56 upbm affinity estimate (log intensity, higher = more binding, comparable within an allelic series) | 9.67 upbm affinity estimate (log intensity, higher = more binding, comparable within an allelic series) |  | 8.3 upbm affinity estimate (log intensity, higher = more binding, comparable within an allelic series) | 9.81 upbm affinity estimate (log intensity, higher = more binding, comparable within an allelic series) | 9.64 upbm affinity estimate (log intensity, higher = more binding, comparable within an allelic series) |  | 8.46 upbm affinity estimate (log intensity, higher = more binding, comparable within an allelic series) | 9.73 upbm affinity estimate (log intensity, higher = more binding, comparable within an allelic series) | 9.57 upbm affinity estimate (log intensity, higher = more binding, comparable within an allelic series) | 9.56 upbm affinity estimate (log intensity, higher = more binding, comparable within an allelic series) | 9.65 upbm affinity estimate (log intensity, higher = more binding, comparable within an allelic series) | 7.25 upbm affinity estimate (log intensity, higher = more binding, comparable within an allelic series) | 10.5 upbm affinity estimate (log intensity, higher = more binding, comparable within an allelic series) | 10.7 upbm affinity estimate (log intensity, higher = more binding, comparable within an allelic series) | 7.41 upbm affinity estimate (log intensity, higher = more binding, comparable within an allelic series) |
| GTCGTAAA | 9.95 upbm affinity estimate (log intensity, higher = more binding, comparable within an allelic series) | 13.1 upbm affinity estimate (log intensity, higher = more binding, comparable within an allelic series) | 13.2 upbm affinity estimate (log intensity, higher = more binding, comparable within an allelic series) | 12.6 upbm affinity estimate (log intensity, higher = more binding, comparable within an allelic series) | 13.3 upbm affinity estimate (log intensity, higher = more binding, comparable within an allelic series) | 13 upbm affinity estimate (log intensity, higher = more binding, comparable within an allelic series) | 12.7 upbm affinity estimate (log intensity, higher = more binding, comparable within an allelic series) | 11.9 upbm affinity estimate (log intensity, higher = more binding, comparable within an allelic series) | 11 upbm affinity estimate (log intensity, higher = more binding, comparable within an allelic series) | 10.9 upbm affinity estimate (log intensity, higher = more binding, comparable within an allelic series) | 12.3 upbm affinity estimate (log intensity, higher = more binding, comparable within an allelic series) | 11.9 upbm affinity estimate (log intensity, higher = more binding, comparable within an allelic series) |  |  |  |  |
